Activity calls are given as the source filed them.

The values that follow come from PubChem BioAssay.

The test system of experiment [1] is Plasmodium falciparum Sir2 (PF13_0152, Sir2A). Briefly: Plasmodium falciparum Sir2A binding compounds – biochemical, small-molecule microarray, 635 nm fluorescence, primary screen (AID 1098).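 Further: score merges spot fluorescence intensity with its signal-to-noise ratio.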 As to conditions: fluorescence 635 nm, higher = more signal.
A short description of experiment [2]: probe aDKK1 binding to arrayed compounds – biochemical, biotinylated probe, 635/667 nm fluorescence, primary screen (AID 1099).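 Further: score merges 667nm spot fluorescence with signal to noise across triplicate slides.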 As to conditions: small-molecule microarray, higher = more signal.
A short description of experiment [3]: probe aCHRDL2 binding to arrayed compounds – biochemical, biotinylated probe, 635/667 nm fluorescence, primary screen (AID 1100). The conditions noted are these: small-molecule microarray, higher = more signal.
A short description of experiment [4]: change in splice reporter luminescence, either direction, cell-based, HEK293, spliceosome inhibition project, primary screen (AID 1101).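 Further: HEK293 cells carrying a splicing-competent luciferase reporter gene; test concentration not given here.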 As to conditions: HEK293 splicing luciferase reporter, 24 h, higher = more signal, called active from +8 up or from −8 down. On the technique in general: A reporter such as luciferase makes a cellular process visible.
The target in experiment [5] is Fibroblast growth factor 10 (Homo sapiens) (UniProt O15520). Briefly: compounds binding fibroblast growth factor 10 – biochemical, small-molecule microarray, 635 nm fluorescence, primary screen (AID 1102). The conditions noted are these: FGF10 binding, fluorescence 635 nm, higher = more signal.
For experiment [6], the system named is glycogen synthase kinase-3 (GSK3A per assay name; protocol says GSK3B). Briefly: compounds binding glycogen synthase kinase-3 – biochemical, small-molecule microarray, 635 nm fluorescence, GSK3A, primary screen (AID 1103). Further: the record names both GSK3A and GSK3B. The conditions noted are these: fluorescence 635 nm, higher = more signal.
In experiment [7] the target is Epidermal growth factor receptor (Homo sapiens) (UniProt P00533). Briefly: compounds binding epidermal growth factor receptor – biochemical, small-molecule microarray, 635 nm fluorescence, primary screen (AID 1104).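 Further: score merges 667 nm emission intensity with spot signal to noise over triplicate slides.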 As to conditions: EGFR binding, higher = more signal.
The target of experiment [8] is Follistatin-related protein 3 (Homo sapiens) (UniProt O95633). Kind of experiment: compounds binding follistatin-related protein 3 – biochemical, small-molecule microarray, 635 nm fluorescence, primary screen (AID 1105).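 Further: score merges emission near 667 nm and signal to noise per printed spot across three slides.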 The conditions noted are these: FSTL3 binding, higher = more signal.
In experiment [9] the target is Dickkopf-related protein 1 (Homo sapiens) (UniProt O94907). Kind of experiment: small molecules binding DKK1 protein – biochemical, small-molecule microarray, 635 nm fluorescence scan, primary screen (AID 1106).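 Further: score merges emission near 667 nm with signal to noise over three replicate slides.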 As to conditions: higher = more signal.
The subject of experiment [10] is Inhibin beta A chain (activin A). Kind of experiment: small molecules binding activin A – biochemical, small-molecule microarray, 635 nm fluorescence scan, primary screen (AID 1107).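 Further: mouse activin A protein probed at 4.33 µg/mL on printed slides; score merges bound-protein fluorescence near 667 nm with spot signal-to-noise.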 The conditions noted are these: INHBA, higher = more signal.
Experiment [11] deals with Human papillomavirus type 1a protein E7 (residues 44-93). Briefly: small molecules binding HPV E7 44-93 – biochemical, small-molecule microarray, residues 44-93, 635 nm fluorescence, primary screen (AID 1108).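 Further: E7 fragment applied at 1 µg/mL in TBST for 1 h at 4 C; score combines spot fluorescence with its signal to noise ratio.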 The conditions noted are these: fluorescence 635 nm, higher = more signal.
Experiment [12] is described as follows: hepatitis C replication reporter changes, two-sided – Huh7 cells, luciferase reporter, HCV replication inhibitor project, primary screen (AID 1109).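 Further: huh7 hepatoma cells harbouring a luciferase neomycin HCV replicon reporter; luciferase luminescence as measure of HCV replicon replication; test concentration not given here.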 As to conditions: Huh7 HCV replicon luciferase reporter, 48 h; higher = more signal.
Experiment [13] addresses Left-right determination factor 2 (Homo sapiens) (UniProt O00292). Briefly: small molecules binding LEFTY2 protein – biochemical, small-molecule microarray, 635 nm fluorescence scan, primary screen (AID 1110). The conditions noted are these: higher = more signal.
Experiment [14] deals with Calmodulin-1 (Homo sapiens) (UniProt P0DP23). Briefly: small molecules binding calmodulin-1 with EGTA – biochemical, small-molecule microarray, Cy5-labelled CALM1, profiling panel (AID 1111).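 Further: labelled calmodulin applied in Tris saline Tween buffer holding calcium plus EGTA and DTT.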 The conditions noted are these: Cy5-CALM1 binding fluorescence, higher = more signal.
Experiment [15] shares this target. Briefly: small molecules binding Ca-loaded calmodulin-1 – biochemical, small-molecule microarray, Cy5-labelled CALM1, plus calcium, artefact control for SMM control-protein annotation, profiling panel (AID 1112).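 Further: score merges spot fluorescence with signal to noise from triplicate slides.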 The conditions noted are these: Cy5-CALM1 binding fluorescence, higher = more signal.
A short description of experiment [16]: probe aWnt5a binding to arrayed compounds – biochemical, biotinylated probe, 635/667 nm fluorescence, primary screen (AID 1113).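 Further: score merges 667 nm fluorescence intensity with signal-to-noise per printed feature.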 As to conditions: small-molecule microarray, higher = more signal.
Experiment [17] in a line: probe aShh binding to arrayed compounds – biochemical, biotinylated probe, 635/667 nm fluorescence, primary screen (AID 1114).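 Further: probe is biotin-labelled aShh protein from a stem cell growth factor screen; measures binding of labelled protein to compounds printed on the slide; score merges feature fluorescence at 667 nm with signal-to-noise.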 The conditions noted are these: small-molecule microarray, higher = more signal.
The nature of experiment [18]: probe aNog binding to arrayed compounds – biochemical, biotinylated probe, 635/667 nm fluorescence, primary screen (AID 1115).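 Further: probe is biotinylated aNog protein used at 0.15 µg/mL for 1 h at 4 C; z-score combines 667 nm fluorescence of each spot with its signal to noise.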 The conditions noted are these: small-molecule microarray, higher = more signal.
Experiment [19] deals with Torsin-1A-interacting protein 1 (Homo sapiens) (UniProt Q5JTV8). Briefly: compound microarray binding of lysate hLAP1 – cell lysate, small-molecule microarray, COS7 lysate, 635/667 nm fluorescence, primary screen (AID 1116). As to conditions: 635 nm fluorescence, higher = more signal.
Experiment [20] addresses Alpha-bungarotoxin (Bungarus multicinctus) (UniProt P60615). Briefly: compounds binding labelled alpha-BTX control protein – biochemical, small-molecule microarray, Alexa647 label, 635/667 nm fluorescence, artefact control for SMM control protein annotation, profiling panel (AID 1117). The conditions noted are these: alpha-BTX-A647 binding fluorescence, higher = more signal.

Follistatin-related protein 3 (Homo sapiens), sequence (O95633 whole entry, looked up): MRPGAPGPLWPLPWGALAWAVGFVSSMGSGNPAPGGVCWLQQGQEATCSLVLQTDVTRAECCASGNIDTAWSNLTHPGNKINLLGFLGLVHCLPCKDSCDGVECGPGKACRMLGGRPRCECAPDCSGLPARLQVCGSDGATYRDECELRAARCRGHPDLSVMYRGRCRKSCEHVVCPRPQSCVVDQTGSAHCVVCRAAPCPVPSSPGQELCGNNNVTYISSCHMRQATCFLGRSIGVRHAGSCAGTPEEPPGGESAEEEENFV
Dickkopf-related protein 1 (Homo sapiens), sequence (O94907 whole entry, looked up): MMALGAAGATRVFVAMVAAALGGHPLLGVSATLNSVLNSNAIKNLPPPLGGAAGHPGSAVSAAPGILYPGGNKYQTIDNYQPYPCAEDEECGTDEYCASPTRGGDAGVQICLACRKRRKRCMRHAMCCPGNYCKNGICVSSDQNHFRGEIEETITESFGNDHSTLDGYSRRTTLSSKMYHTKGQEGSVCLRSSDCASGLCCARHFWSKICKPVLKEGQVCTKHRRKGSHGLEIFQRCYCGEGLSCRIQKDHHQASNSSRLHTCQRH
Epidermal growth factor receptor (Homo sapiens), sequence (P00533 whole entry, looked up): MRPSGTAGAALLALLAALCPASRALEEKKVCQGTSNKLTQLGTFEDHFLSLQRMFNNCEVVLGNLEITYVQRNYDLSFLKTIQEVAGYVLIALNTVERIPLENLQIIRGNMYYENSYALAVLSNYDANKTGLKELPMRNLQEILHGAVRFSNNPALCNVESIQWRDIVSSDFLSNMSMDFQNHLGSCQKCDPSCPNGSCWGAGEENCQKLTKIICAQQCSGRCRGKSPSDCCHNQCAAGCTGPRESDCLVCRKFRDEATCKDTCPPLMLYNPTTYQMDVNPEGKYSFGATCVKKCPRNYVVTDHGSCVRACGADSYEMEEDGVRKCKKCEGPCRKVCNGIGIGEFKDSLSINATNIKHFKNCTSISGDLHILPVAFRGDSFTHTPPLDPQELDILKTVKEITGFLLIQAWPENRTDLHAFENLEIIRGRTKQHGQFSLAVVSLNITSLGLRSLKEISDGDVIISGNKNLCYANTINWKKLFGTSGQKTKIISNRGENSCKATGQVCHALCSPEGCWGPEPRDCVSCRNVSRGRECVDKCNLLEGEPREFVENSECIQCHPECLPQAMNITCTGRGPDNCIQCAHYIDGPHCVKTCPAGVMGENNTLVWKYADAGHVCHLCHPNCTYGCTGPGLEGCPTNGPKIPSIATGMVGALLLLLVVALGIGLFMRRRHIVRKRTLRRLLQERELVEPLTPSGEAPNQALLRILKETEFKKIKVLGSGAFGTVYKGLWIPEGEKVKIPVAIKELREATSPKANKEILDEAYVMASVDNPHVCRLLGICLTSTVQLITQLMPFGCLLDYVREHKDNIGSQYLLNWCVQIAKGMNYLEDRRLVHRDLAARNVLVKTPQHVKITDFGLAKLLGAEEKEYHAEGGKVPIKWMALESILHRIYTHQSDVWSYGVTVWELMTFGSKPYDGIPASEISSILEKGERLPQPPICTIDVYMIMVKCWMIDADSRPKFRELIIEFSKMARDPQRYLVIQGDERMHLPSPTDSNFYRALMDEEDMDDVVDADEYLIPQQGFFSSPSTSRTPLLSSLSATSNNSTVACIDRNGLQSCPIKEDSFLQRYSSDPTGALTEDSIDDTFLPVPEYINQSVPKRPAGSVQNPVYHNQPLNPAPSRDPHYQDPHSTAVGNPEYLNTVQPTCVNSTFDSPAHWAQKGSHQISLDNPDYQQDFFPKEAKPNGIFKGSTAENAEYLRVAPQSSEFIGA
Left-right determination factor 2 (Homo sapiens), sequence (O00292 whole entry, looked up): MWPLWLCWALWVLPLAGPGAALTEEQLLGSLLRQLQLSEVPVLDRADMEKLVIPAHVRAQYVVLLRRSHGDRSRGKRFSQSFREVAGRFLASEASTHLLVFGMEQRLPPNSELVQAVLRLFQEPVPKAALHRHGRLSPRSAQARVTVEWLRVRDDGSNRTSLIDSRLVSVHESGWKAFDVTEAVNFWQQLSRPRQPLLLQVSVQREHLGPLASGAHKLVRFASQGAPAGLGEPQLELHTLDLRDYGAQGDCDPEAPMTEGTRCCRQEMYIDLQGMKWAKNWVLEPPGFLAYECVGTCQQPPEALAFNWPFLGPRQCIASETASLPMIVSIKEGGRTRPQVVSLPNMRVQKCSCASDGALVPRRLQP
Fibroblast growth factor 10 (Homo sapiens), sequence (O15520 whole entry, looked up): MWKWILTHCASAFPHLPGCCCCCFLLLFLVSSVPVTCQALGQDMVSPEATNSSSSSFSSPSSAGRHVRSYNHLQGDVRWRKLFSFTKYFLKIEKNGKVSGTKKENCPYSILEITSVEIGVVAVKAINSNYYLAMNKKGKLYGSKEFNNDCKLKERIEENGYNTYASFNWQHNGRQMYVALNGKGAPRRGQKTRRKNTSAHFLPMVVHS
Alpha-bungarotoxin (Bungarus multicinctus), sequence (P60615 whole entry, looked up): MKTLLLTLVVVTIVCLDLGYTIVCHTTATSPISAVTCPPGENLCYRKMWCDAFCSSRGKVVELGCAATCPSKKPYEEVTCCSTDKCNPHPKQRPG
Torsin-1A-interacting protein 1 (Homo sapiens), sequence (Q5JTV8 whole entry, looked up): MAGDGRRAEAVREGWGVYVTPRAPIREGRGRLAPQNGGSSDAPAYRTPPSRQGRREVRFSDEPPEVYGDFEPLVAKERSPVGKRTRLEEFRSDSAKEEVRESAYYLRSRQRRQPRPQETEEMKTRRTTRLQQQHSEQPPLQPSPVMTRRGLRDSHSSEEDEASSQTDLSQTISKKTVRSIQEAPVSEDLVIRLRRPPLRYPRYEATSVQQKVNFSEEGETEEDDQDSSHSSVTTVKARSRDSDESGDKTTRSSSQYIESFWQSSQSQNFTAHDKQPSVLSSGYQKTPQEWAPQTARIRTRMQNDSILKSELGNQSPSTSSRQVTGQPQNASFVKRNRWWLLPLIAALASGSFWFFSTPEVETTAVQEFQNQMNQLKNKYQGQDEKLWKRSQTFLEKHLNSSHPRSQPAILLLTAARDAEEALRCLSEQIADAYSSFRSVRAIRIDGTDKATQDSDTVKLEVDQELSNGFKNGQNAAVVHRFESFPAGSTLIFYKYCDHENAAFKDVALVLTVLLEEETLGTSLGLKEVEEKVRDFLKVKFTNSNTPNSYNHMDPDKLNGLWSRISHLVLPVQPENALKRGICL

Regarding `CO[C@@H]1COC(=O)[C@H](C)NC(=O)[C@@H](C)COC(=O)CCC[C@H]1C`, the composite z-score was 0.957 in [1]; -0.122 in [2]; -0.554 in experiment [3]; 0.721 in experiment [5]; 0.115 in experiment [6]; 0.429 in [7]. Further, the composite z-score in experiment [8] was 1.11; in experiment [9], 0.705; in experiment [10], -0.0431; in experiment [11], 0.379; in experiment [13], 0.753; in experiment [14] it was -0.485. Moreover, the composite z-score in experiment [15] is -0.704; in experiment [16], -0.101; in experiment [17] it was -0.138; in experiment [18], -0.169; in [19], 0.268; in experiment [20], -0.0916. The z-score in [4] is 0.494 (inactive); in experiment [12] it was -1.33.

`COc1ccc(O[C@H]2C=C[C@@H](c3ccccc3)O[C@@H]2CON=C[C@@H](C)[C@H](OCc2ccccc2)C(C)C)cc1`: the composite z-score in experiment [1] was -0.369; in experiment [2], -0.406; in experiment [3], -0.17; in [5], -1.11; in experiment [6] it was -1.04; in experiment [7], -0.805. Also, the composite z-score in [8] was -0.761; in experiment [9] it was -0.733; in experiment [10], 0.272; in [11], -0.409; in experiment [13], -0.0764; in [14], -0.323. Further, the composite z-score in experiment [15] is -0.434; in experiment [16] it was -0.124; in experiment [17], -0.0626; in [18], -0.176; in experiment [19], -1.24; in experiment [20], -0.25. Besides, the z-score in experiment [4] was 0.275 (inactive); in [12], -2.

Regarding `CN1C(=O)[C@@]2(CCC(=O)OC(C)(C)C)N=C(c3ccc(OCCCO)cc3)O[C@H]2c2ccccc21`, the composite z-score in experiment [1] amounted to 1.26; in experiment [2], 0.0179; in experiment [3], 0.457; in [5], 0.788; in experiment [6], 1.33; in experiment [7], 0.181. For the same compound, the composite z-score in [8] is 0.529; in [9] it was -0.0485; in [10], 1.03; in [11], 1.29; in experiment [13], -0.057; in experiment [14], 0.878. The composite z-score in [15] is -0.304; in experiment [16], -0.096; in experiment [17], 0.137; in experiment [18], -0.539; in experiment [19], 0.558; in experiment [20], 0.721. Also, the z-score is -0.0334 (inactive) in experiment [4] and -2.9 in experiment [12].

As for `N#Cc1ccc(NN2C(C(O)c3cc(C(F)(F)F)cc(C(F)(F)F)c3)C=CC3C(=O)N(c4ccccc4)C(=O)C32)cc1` (stereo not given), the composite z-score in experiment [1] was found to be 0.666; in experiment [2] it was 0.175; in [3] it was 1.04; in [5], 1.03; in [6] it was 1.28; in experiment [7], 0.292. Also, the composite z-score was 1.02 in experiment [8]; -0.62 in experiment [9]; 0.733 in experiment [10]; 1.39 in experiment [11]; 0.224 in [13]; 2.44 in experiment [14]. The composite z-score in experiment [15] was 0.892; in [16] it was -0.0009; in [17], 0.0326; in [18] it was -0.753; in [19], 1.73; in experiment [20], 0.692. Also, the z-score in experiment [4] is 0.628 (inactive); in experiment [12], -1.99.

Turning to `CCCCCN1CC=CC23O[C@@H]4C=CCOC(=O)[C@@H]4[C@H]2C(=O)N(CCCCCCO)[C@@H]3C1=O` (stereo not given in full), the composite z-score in experiment [1] is 1.93; in experiment [2], -0.0936; in experiment [3] it was 0.734; in [5], -0.655; in experiment [6], -1.08; in [7], -1.31. Besides, the composite z-score in experiment [8] was -1.81; in experiment [9], -1.54; in experiment [10], -0.395; in experiment [11] it was -0.276; in experiment [13] it was -2; in experiment [14], -0.284. For the same compound, the composite z-score in [15] was 0.168; in experiment [16] it was -0.0417; in [17], 0.0796; in [18] it was 0.293; in experiment [19], 1.9; in experiment [20], -0.729. The z-score in [4] was -0.0127 (inactive); in [12], 0.417.

On to `C=CC[C@@H]1C=C[C@H](ON=Cc2ccc(C(=O)N3[C@H](c4ccc(C)cc4)[C@@H](C)CC[C@H]3C(=O)OC)cc2)[C@@H](CO)O1`, for which the composite z-score in experiment [1] was 0.608; in experiment [2], -0.313; in [3] it was -0.422; in experiment [5], 0.59; in experiment [6], 0.363; in [7], 0.475. Moreover, the composite z-score in experiment [8] is 0.609; in [9] it was 0.381; in experiment [10] it was 0.694; in experiment [11] it was 0.792; in experiment [13], 0.432; in experiment [14], -0.36. The composite z-score in [15] was -0.621; in experiment [16] it was -0.148; in experiment [17], -0.16; in experiment [18], -0.0337; in experiment [19], 0.0268; in experiment [20] it was -0.255. In addition, the values for the z-score in experiment [4] and in [12] were -0.0467 (inactive) and -1.52, respectively.
